Test results published in PubChem BioAssay (NCATS).
Results filed as inconclusive are left out. The source made the active and inactive calls. Calls come from the whole dose curve; as a rule, active = well fitted inhibition curve with a large enough effect; inconclusive = small, poorly fitted or top-dose-only effect; inactive = flat fitted curve, though single readings scatter.

Test system: KB-3-1
Assay: Cytotoxic Profiling of Annotated Libraries Using Quantitative High-Throughput Screening (AID 1296008); note: nearly all actives have a fitted effect of over 60% in size
Conditions: Five cell lines viability, CellTiter-Glo ATP luminescence, 48-72 h; max response: hits give low values
From the text: Cell-based phenotypic screening is a commonly used approach to discover biological pathways, novel drug targets, chemical probes and high-quality hit-to-lead molecules. Many hits identified from high-throughput screening campaign are ruled out through a series of follow-up potency, selectivity/specificity, and cytotoxicity assays. Prioritization of molecules with little or no cytotoxicity for a more in-depth downstream evaluation influence the future direction of projects, so cytotoxicity profiling of the screening libraries at early stage is essential for increasing the likelihood of candidate success. […] For the annotated library, we also examined the primary targets and mechanistic pathways regularly associated with cell death. To our knowledge, this is the first study to use high-throughput screening to profile large libraries for cytotoxicity assessment in both normal and cancer cell lines. In summary, the results generated here constitutes a valuable resource for the scientific community and provides insight on identifying cytotoxic compounds with particular mechanisms of action, and prioritizing compounds with suitable cytotoxicity profile for further evaluation.
A pintool (Kalypsys) was used to transfer 23 nL of compound solution to the 1536-well assay plates. After 48 or 72 hr incubation at 37 degree Celsius, 5% CO2 and 95% humidity, 2.5 uL of CellTiter-Glo (Promega) was dispensed into each well using a dispenser (Aspect Automation, St. Paul, MN) with solenoid valves (Lee Valves, Westbrook CT). Plates were left at room temperature for 10 min before imaging the ATP-coupled luminescence using a ViewLux microplate imager (PerkinElmer, Waltham, MA).
% is set by controls: 0 for no effect and ±100 for the full control effect; potency is the fitted concentration of half-maximal effect.

| Compound | max response | outcome | Potency |
| --- | --- | --- | --- |
| CC(C)(OC1OC(CO)C(O)C(O)C1O)C1CCC(O)(CO)C2CC(O)C(C)(O)C2C1 (stereo not given) | 2.34% (inactive) | – | – |
| CCOC(=O)c1ccnc(CNCC(=O)N(CC)CCN(C)C)c1 | 5.64% (inactive) | – | – |
| CN(C)CCCN1c2ccccc2C(C)(C)c2ccccc21 | -18.4% (inactive) | – | – |
| CO/N=C(/C(=O)N[C@@H]1C(=O)N2C(C(=O)O)=C(CSC(=O)c3ccco3)CS[C@H]12)c1csc(N)n1 | -14.5% (inactive) | inactive | – |
| CC1(C)CC2C3=CCC4C5(C)CCC(OC6OC(CO)C(O)C(OC7OC(CO)C(O)C(OC8OC(CO)C(O)C(OC9OC(COC%10OC(CO)C(O)C(O)C%10O)C(O)C(O)C9O)C8O)C7O)C6O)C(C)(C)C5CCC4(C)C3(C)CCC2(C(=O)O)CC1O (stereo not given) | -7.8% (inactive) | – | – |
| CN1C(=O)N[C@@H](Cc2c[nH]c3c(Cl)cccc23)C1=O | -1.43% (inactive) | – | – |
| CC(CCC1(O)OC2CC3C4CCC5CC(O[C@@H]6O[C@H](CO)[C@@H](O)[C@H](O)[C@H]6O[C@@H]6OC[C@@H](O)[C@H](O)[C@H]6O)C(O)CC5(C)C4CCC3(C)C2C1C)CO[C@@H]1O[C@H](CO)[C@@H](O)[C@H](O)[C@H]1O (stereo not given in full) | – | inactive | – |
| CN(C)CC/C=C1/c2ccccc2CSc2ccccc21 | -13.6% (inactive) | – | – |
| CCCCC(C)(O)C/C=C/[C@H]1[C@H](O)CC(=O)[C@@H]1CCCCCCC(=O)OC (stereo not given in full) | 3.19% (inactive) | – | – |
| C=C(C)[C@@H]1CC[C@](C)(O)[C@@H](OC(=O)c2ccccc2)C1 | 2.9% (inactive) | – | – |
| CC(=O)OC[C@@]12[C@@H](OC(C)=O)C[C@@H](C)[C@](C)([C@@H]3C[C@H]4C=CO[C@H]4O3)[C@H]1CCC[C@]21CO1 | – | inactive | – |
| CC(C)=CCC/C(C)=C/CC/C(C)=C/CC[C@]1(C)CCc2cc(O)cc(C)c2O1 | 1.67% (inactive) | – | – |
| CN(C)C/C=C/C(=O)Nc1ccc(C(=O)Nc2cccc(Nc3ncc(Cl)c(-c4c[nH]c5ccccc45)n3)c2)cc1 | – | – | 184 nM (active) |
| CC(=O)O[C@@H]1[C@@H](OC(=O)/C=C/c2ccccc2)[C@H](C)O[C@@H](O[C@H]2[C@@H]3C=CO[C@@H](O[C@@H]4O[C@H](CO)[C@@H](O)[C@H](O)[C@H]4O)[C@@H]3[C@@]3(CO)O[C@@H]23)[C@@H]1OC(C)=O | 5.32% (inactive) | – | – |
| COc1ccc2c(c1O)OC[C@H]1c3ccc(O)cc3O[C@@H]21 | – | inactive | – |
| CC(C)(O)C1CC=C(C(=O)OCC2OC(Oc3c(O)cc(C(=O)O)cc3O)C(O)C(O)C2O)CC1 (stereo not given) | – | inactive | – |
| CC(=O)c1c(C)cc(O)cc1O[C@@H]1O[C@H](CO)[C@@H](O)[C@H](O)[C@H]1O | – | inactive | – |
| CC1=CCC(C(C)(C)O)CC1 (stereo not given) | 6.57% (inactive) | – | – |
| CC1(C)NC2N(C1=O)c1ccccc1C2(O)CC(C(=O)O)n1cnc2ccccc2c1=O (stereo not given) | – | inactive | – |
| CC1C(=O)CC2C3C(O)CC(C(=O)O)C12CC3(C)C (stereo not given) | 3.18% (inactive) | – | – |

| Compound | max response | outcome | Potency |
| --- | --- | --- | --- |
| C[C@@]12C[C@]3(O)O[C@H](O1)[C@]1(COC(=O)c4ccccc4)[C@H]3C[C@@]12O[C@@H]1O[C@H](COC(=O)c2ccccc2)[C@@H](O)[C@H](O)[C@H]1O | 1.05% (inactive) | – | – |
| OCC1=CC[C@@H]2C=CO[C@@H](O[C@@H]3O[C@H](CO)[C@@H](O)[C@H](O)[C@H]3O)[C@H]12 | – | inactive | – |
| O=C1C[C@@H](c2ccc(O)cc2)Oc2cc(O)ccc21 | 3.42% (inactive) | – | – |
| C=CC(C)(C)C12CC3C(=O)NC(Cc4cnc[nH]4)C(=O)N3C1Nc1ccccc12 (stereo not given) | – | inactive | – |
| CC(C)Nc1cc(-c2c[nH]c(C(=O)N[C@H](CO)c3cccc(Cl)c3)c2)c(Cl)cn1 | -26.9% (inactive) | – | – |
| CC/C=C/CC1=C(CCCCCCCC(=O)O)CCC1=O | 0.0316% (inactive) | – | – |
| COc1ncc(-c2ccc3c(Nc4cc(Oc5cc(F)cc(F)c5)cc(C(=O)O)c4)c(S(=O)(=O)NC4CC4)cnc3c2)c(OC)n1 | – | inactive | – |
| COC(=O)C[C@@H]1C(C(=O)O)=CO[C@@H](O[C@@H]2O[C@H](CO)[C@@H](O)[C@H](O)[C@H]2O)/C1=C\COC(=O)/C=C\c1ccccc1 | -0.0915% (inactive) | – | – |
| NC(=O)c1ccc(OCC2NC(=O)C3CCCN3C2=O)cc1 (stereo not given) | 6.37% (inactive) | – | – |
| CCCCCCCC/C=C\CCCCCCCC(=O)O | 4.43% (inactive) | – | – |
| C=CC1(C)CC2=CCC3C(C)(C(=O)O)CCCC3(C)C2CC1OC(C)=O (stereo not given) | 0.0592% (inactive) | – | – |
| O=C(O)CCc1cc2ccoc2cc1O[C@@H]1O[C@H](CO[C@@H]2OC[C@](O)(CO)[C@H]2O)[C@@H](O)[C@H](O)[C@H]1O | 9.81% (inactive) | – | – |
| O=CCCCC=O | -2.08% (inactive) | – | – |
| C=CCSSSCC=C | -7.72% (inactive) | – | – |
| CC1(C)S[C@@H]2[C@H](NC(=O)Cc3ccccc3)C(=O)N2[C@H]1C(=O)O | -8.27% (inactive) | – | – |
| C[C@]12CCC(=O)C=C1[C@@H](O)C[C@@H]1[C@@H]2[C@@H](O)C[C@@]2(C)[C@H]1CC[C@]2(O)C(=O)CO | 8.45% (inactive) | – | – |
| C[C@]12CC[C@@H]3c4ccc(O[C@@H]5O[C@H](C(=O)O)[C@@H](O)[C@H](O)[C@H]5O)cc4CC[C@H]3[C@@H]1CCC2=O | – | inactive | – |
| CCCCC/C=C\C/C=C\CCCCCCCC(=O)O | -13.1% (inactive) | – | – |
| O=C(O)c1cc(O)c2cccc(O)c2c1O[C@@H]1O[C@H](CO)[C@@H](O)[C@H](O)[C@H]1O | 4.95% (inactive) | – | – |
